One assay concerns Hek293T. In words: Primary qHTS to identify gynecologic anti-cancer compounds using libraries of approved drugs and bioactive compounds (AID 1345084). Note: % is set by controls: 0 for no effect and ±100 for the full control effect; nearly all actives have a fitted effect of over 55% in size. The settings on record: Gynecologic cancer cell panel viability, ATPlite luminescence, 48 h, control line for the selectivity index; series mostly up to 57.5 µM. In short, it runs like this: (§1)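 48 h compound exposure at 37 C, 5% CO2; five-point qHTS. ATPlite luminescence readout of cell ATP.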
On the technique in general: qHTS replaces the single test concentration by a dilution series.

The next assay deals with JEG-3. Described as above. To be noted: Gynecologic cancer cell panel viability, ATPlite luminescence, 48 h; series mostly up to 57.5 µM. The essentials:
as §1
In general terms: ATP-based viability assays read luminescence as a measure of living cells.

The subject of a further assay is OV90. The description is as above. The settings on record: Gynecologic cancer cell panel viability, ATPlite luminescence, 48 h; series mostly up to 57.5 µM. The essentials:
as §1

In the next assay the test system is PA-1. The description is as above. To be noted: Gynecologic cancer cell panel viability, ATPlite luminescence, 48 h; series mostly up to 57.5 µM. The essentials: as §1
The next assay relates to SKOV3. Described as above. To be noted: Gynecologic cancer cell panel viability, ATPlite luminescence, 48 h; series mostly up to 57.5 µM. In short, it runs like this: as §1
The subject of the next assay is Tov-21-G. The description is as above. The settings on record: Gynecologic cancer cell panel viability, ATPlite luminescence, 48 h; series mostly up to 57.5 µM. The essentials: as §1
A short description of assay [1]: Drug repurposing screens with cells derived from glioblastoma tumor samples (AID 1345199). For activity, negative = cell killing: % is set by controls: 0 for no effect and ±100 for the full control effect. Note: nearly all actives have a fitted effect of over 40% in size. Note: potency is the fitted concentration of half-maximal effect. To be noted: GBM patient neurospheres viability, ATP luminescence, 48 h. The essentials: (§2)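 Primary testing used CD133+ neurospheres from four GBM patients, seven concentrations, 48 h exposure and ATP-based viability; confirmation added three slower-growing patient lines.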

In the next assay the test system is astro. Described as above. To be noted: viability, ATP luminescence, 48 h; series mostly up to 45.9 µM. The essentials:
as §2

Another assay deals with Tov112D. In words: Primary qHTS to identify gynecologic anti-cancer compounds using libraries of approved drugs and bioactive compounds (AID 1345084). Note: % is set by controls: 0 for no effect and ±100 for the full control effect; nearly all actives have a fitted effect of over 55% in size. The settings on record: Gynecologic cancer cell panel viability, ATPlite luminescence, 48 h; series mostly up to 57.5 µM. In short, it runs like this: as §1
The nature of assay [2]: qHTS assay to identify inhibitors of the type 1 interferon - major histocompatibility complex class I in skeletal muscle: Counter screen cell viability and HiBit confirmation (AID 1347412). Note: % is set by controls: 0 for no effect and ±100 for the full control effect; nearly all actives have a fitted effect of over 60% in size. The settings on record: iHSKM muscle cells + IFN-b, HiBiT or CellTiter-Glo, 24 h; Viability; at 45.9 µM (top of the series). The essentials: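 HLA-B*08:01–HiBiT knock-in immortalized human myoblasts (C25cl48) stimulated with 4.0 ng/ml human IFN-beta and dosed with compound in a 12-point 1:3 titration (top final 46 uM). After 24 hrs at 37 C, HiBiT lytic luminescence or CellTiter Glo ATP read out.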

The target of assay [3] is Nuclear receptor subfamily 1 group I member 2 (Rattus norvegicus) (UniProt Q9R1A7). Put plainly: qHTS assay for small molecule activators of the rat pregnane X receptor (rPXR) signaling pathway (AID 651751; call rule not given here; note: 0% is about no effect). To be noted: rPXR reporter cells, luciferase (One-Glo), 24 h.
The mark [4] stands for this setting: at 45.9 µM (top of the series), tumour line B.
[5] abbreviates: at 45.9 µM (top of the series), tumour line D.
Setting [6] is: at 46.1 µM (top of the series), tumour line C.
[7] abbreviates: at 46 µM (top of the series), tumour line A.
Setting [8] is: at 91.6 µM (top of the series), tumour line B.

Several values for one entry are separate records, joined by “and”; a condition that tells them apart may be missing. Equal values may be shown once. A number with no mark means an inactive call. Results filed as inconclusive are left out. Activity calls are given as the source filed them. Unless noted, calls come from the whole dose curve; as a rule, active = well fitted curve in the direction sought with a large enough effect; inconclusive = small, poorly fitted or top-dose-only effect, or another doubt; inactive = no such curve, though single readings can be large; an effect the other way counts as inactive or inconclusive.

Nuclear receptor subfamily 1 group I member 2 (Rattus norvegicus), sequence (Q9R1A7 whole entry, looked up): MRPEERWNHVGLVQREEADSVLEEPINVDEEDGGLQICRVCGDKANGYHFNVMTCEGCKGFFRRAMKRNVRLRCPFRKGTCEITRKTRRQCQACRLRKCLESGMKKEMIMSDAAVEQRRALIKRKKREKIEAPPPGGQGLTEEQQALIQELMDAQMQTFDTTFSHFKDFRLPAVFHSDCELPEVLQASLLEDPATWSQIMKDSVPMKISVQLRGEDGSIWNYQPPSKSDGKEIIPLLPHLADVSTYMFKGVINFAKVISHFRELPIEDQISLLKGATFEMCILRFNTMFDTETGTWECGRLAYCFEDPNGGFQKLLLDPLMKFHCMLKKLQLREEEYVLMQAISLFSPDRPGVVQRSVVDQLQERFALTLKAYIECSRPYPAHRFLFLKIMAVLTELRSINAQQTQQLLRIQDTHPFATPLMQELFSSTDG

In the case of `CC(C)(C#N)c1cc(Cn2cncn2)cc(C(C)(C)C#N)c1`, the Potency entry with Hek293T, in the assay with JEG-3, with OV90, in the assay with PA-1, with SKOV3 and with Tov-21-G was “inactive” in each case. For the same compound, in the assay on astro, the Potency entry was “inactive”. Also, the activity, negative = cell killing in [1] (setting [4]) was -13.4%; in [1] (setting [5]), -8.79%; in [1] (setting [6]), -3.92%.

Turning to `COc1cc(NS(=O)(=O)c2ccc(N)cc2)nc(OC)n1`, the Potency entry in the assay on Hek293T, with JEG-3, in the assay with PA-1, in the assay with SKOV3, with Tov-21-G and in the assay with Tov112D was “inactive” throughout. Also, the Potency entry in the assay with astro was “inactive”. The activity, negative = cell killing in assay [1] (at 20 µM (top of the series), tumour line C) was -7.42%; in assay [1] (at 21.2 µM (top of the series), tumour line B), -12.9%; in [1] (at 21.2 µM (top of the series), tumour line D) it was -12.1%; in assay [1] (at 21.3 µM (top of the series), tumour line A), -9.97%.

In the case of `COc1cc2ncnc(Nc3cccc(Cl)c3)c2cc1OC`, the Potency result with Hek293T, in the assay with JEG-3, with OV90, in the assay with PA-1, in the assay on Tov-21-G and with Tov112D was “inactive” in each case. Besides, the activity change, negative = inhibition in assay [2] was -9.03%.

As for `CC(N)C12CC3CC(CC(C3)C1)C2` (centres undefined), the Potency entry with Hek293T, in the assay with JEG-3, in the assay on PA-1, in the assay with SKOV3, in the assay with Tov-21-G and in the assay with Tov112D was “inactive” throughout. The Potency entry with astro is “inactive”. In addition, the activity, negative = cell killing in assay [1] (setting [4]) is -2.45%; in assay [1] (setting [5]) it was -5.43%; in [1] (setting [6]), 5.06%.

In the case of `CCOc1cc(N)c(Cl)cc1C(=O)NCC1CN(Cc2ccc(F)cc2)CCO1` (centres undefined), the Potency entry with Hek293T, in the assay with JEG-3, in the assay on SKOV3, with Tov-21-G and in the assay on Tov112D was “inactive” in each case. The figures for the activity, negative = cell killing in [1] (setting [4]) and in [1] (setting [6]) were -18.6% and 4.16%, respectively. Also, in assay [1] (tumour line A), the Potency was 11.2 µM (active).

Consider `CCOC(=O)[C@H](CCc1ccccc1)N[C@H]1CCc2ccccc2N(CC(=O)O)C1=O`, for which the Potency entry with Hek293T, in the assay on JEG-3, in the assay on OV90, in the assay with PA-1, in the assay with Tov-21-G and in the assay on Tov112D was “inactive” throughout.

Regarding `CC[C@H](C)C(=O)O[C@H]1C[C@@H](C)C=C2C=C[C@H](C)[C@H](CC[C@@H]3C[C@@H](O)CC(=O)O3)[C@H]21`, the Potency entry with Hek293T, in the assay with JEG-3, in the assay on OV90, in the assay with PA-1, with SKOV3 and with Tov-21-G was “inactive” in each case. Besides, the Potency entry in the assay on Tov112D is “inactive”. Besides, in the assay on astro, the Potency was 0.447 µM (active).

Turning to `Cc1oc(=O)oc1CN1CCN(c2cc3c(cc2F)c(=O)c(C(=O)O)c2n3C(C)S2)CC1` (centres undefined), the Potency entry with Hek293T, in the assay with JEG-3, in the assay with OV90, with PA-1, in the assay with Tov-21-G and in the assay with Tov112D was “inactive” each time. The activity, negative = cell killing is -20.2% in assay [1] (setting [4]), 7.6% in assay [1] (setting [5]), -22.8% in assay [1] (setting [7]) and -0.513% in assay [1] (setting [6]).

For `O=C(N[C@H](CO)[C@H](O)c1ccc([N+](=O)[O-])cc1)C(Cl)Cl`, the Potency result in the assay on Hek293T, in the assay on JEG-3, with PA-1, in the assay with SKOV3, in the assay on Tov112D and with astro was “inactive” throughout. The activity, negative = cell killing in [1] (setting [4]) is -13.1%; in assay [1] (setting [7]) it was -46.2%; in assay [1] (setting [6]), -18.2%; in assay [1] (setting [8]) it was -17.6%. For the same compound, in assay [3], the max response is -5.66% and -3.04%.

Consider `S=P(N1CC1)(N1CC1)N1CC1`, for which the Potency result in the assay on Hek293T, with JEG-3, in the assay on PA-1, with SKOV3, in the assay on Tov-21-G and in the assay with Tov112D was “inactive” in each case. Besides, the activity, negative = cell killing in [1] (setting [4]) is -13.6%; in assay [1] (setting [5]) it was -2.85%; in assay [1] (setting [6]), -0.68%; in [1] (setting [8]), -15.1%; in [1] (at 91.6 µM (top of the series), tumour line D), -14.2%; in assay [1] (at 99.2 µM (top of the series), tumour line C) it was -13%. Besides, the max response in [3] was 2.63%.

Consider `CCCOc1ccc(C(=O)OCCN(CC)CC)cc1N`, for which the Potency result in the assay with Hek293T, in the assay with JEG-3, with OV90, with PA-1, with SKOV3 and in the assay on Tov-21-G was “inactive” each time. Also, the Potency entry in the assay with Tov112D and with astro was “inactive” in each case. Moreover, the activity, negative = cell killing in assay [1] (setting [6]) is -16.2%. In [1] (tumour line A), the Potency was 14.1 µM (active).

Source of the values: PubChem BioAssay (NCATS).
